According to PubChem BioAssay (NCI):
The panel holds about 79,000 compounds, 15% with a hit somewhere; the sample as a whole holds those more often. Activity calls are given as the source filed them. Rule as the data show it: active = growth inhibition above about 70%; inactive = the rest.

Test: NCI Yeast Anticancer Drug Screen. Data for the mec2-1 strain (AID 157)
Details: S. cerevisiae mec2-1 strain, at 50.0 µM (retest, dose inferred, filed as 5.0), active compounds read high
Summary of the method: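 Cells of the genetically defined mec2-1 yeast strain are incubated with test compound. Inhibition of growth is calculated against vehicle-treated controls.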

Q: Which growth inhibition does the source give for `O=C(O)/C=C/C(=O)Nc1cccc2ccccc12` here?
A: 49% (inactive)

Q: For `CCCCCN=C(C)C(C)=NCCCCC`, which growth inhibition is on record?
A: 92% (active)

Q: Which growth inhibition does the source give for `Oc1ccc(N=Nc2ccccc2)c(O)c1.Oc1ccc(N=Nc2ccccc2)c(O)c1.[Cu]` here?
A: 98% (active)

Q: Which growth inhibition does the source give for `NNc1c(Cl)cc(Cl)cc1Cl` here?
A: 97% (active)

Q: With `C=C1C[C@H](O)[C@H]2C(C[Se]c3ccccc3)C(=O)O[C@@H]2[C@H]2[C@H](C)C(O)C[C@@H]12` (stereo not given in full) as the compound, how does the growth inhibition read?
A: -7% (inactive)

Q: With `O=C(CBr)Oc1ccc(-c2cccc(Br)c2)cc1` as the compound, how does the growth inhibition read?
A: 99% (active)

Q: For `CCCCC1=NCCc2c1cc1c([nH]c3ccccc31)c2C`, which growth inhibition is on record?
A: 7% (inactive)

Q: For `CCOC(=O)NC(=S)Nc1ccsc1`, which growth inhibition is on record?
A: -1% (inactive)

Q: With `CCCCCCCCCCCCCCCCNC(C)c1ccccc1` (stereo not given) as the compound, how does the growth inhibition read?
A: 9% (inactive)

Q: Which growth inhibition does the source give for `Cc1ccc(C2(O)CC(c3ccc([N+](=O)[O-])o3)=NN2C(=O)COc2ccc(Cl)cc2)cc1` (stereo not given) here?
A: 29% (inactive)

Q: For `CCOC(=O)/C(C#N)=C/c1ccccc1Br`, which growth inhibition is on record?
A: 3% (inactive)

Q: With `CCCCCCCCCCCCCCCCNCCCCCCCC(=O)O` as the compound, how does the growth inhibition read?
A: 49% (inactive)

Q: With `CC[N+]1(C)CCC(O)(c2ccc(Cl)c(Cl)c2)C(C(=O)c2ccc(Cl)c(Cl)c2)C1` (stereo not given) as the compound, how does the growth inhibition read?
A: 100% (active)

Q: For `CC(=O)Nc1nnc(-c2coc3ccccc3c2=O)s1`, which growth inhibition is on record?
A: 3% (inactive)

Q: For `CCC(C)(C)NCCCCCNc1cc(OC)cc2cccnc12`, which growth inhibition is on record?
A: 0% (inactive)

Q: With `CSC(=Nc1ccccc1)/N=C(\SCc1ccccc1)N(C)C` as the compound, how does the growth inhibition read?
A: 45% (inactive)

Q: Which growth inhibition does the source give for `N=Cc1cc([N+](=O)[O-])ccc1O` here?
A: 98% (active)

Q: For `CCCCCCCC(=O)/C=C/c1ccc(C)cc1`, which growth inhibition is on record?
A: -50% (inactive)

Q: Which growth inhibition does the source give for `Cc1ccc(S(=O)(=O)N/N=C2/CC[C@H](C(C)(C)C)C[C@@H]2C)cc1` here?
A: 97% (active)

Q: With `Nc1ccc2c(c1)CCc1ccccc1-2` as the compound, how does the growth inhibition read?
A: 10% (inactive)

Q: Which growth inhibition does the source give for `CN(C)CCC(=O)[C@@]1(O)CC[C@H]2[C@@H]3CC=C4C[C@@H](O)CC[C@]4(C)[C@H]3CC[C@@]21C` here?
A: 63% (inactive)

Q: With `CC(=O)OC1COC(N2C(=O)C(=O)c3cc(Br)ccc32)C(OC(C)=O)C1OC(C)=O` (stereo not given) as the compound, how does the growth inhibition read?
A: 7% (inactive)

Q: With `Cc1ccc(N2CCN(c3c(N)cncc3Br)CC2)cc1` as the compound, how does the growth inhibition read?
A: 14% (inactive)

Q: With `O=C(O)c1ccccc1SC(Sc1ccccc1C(=O)O)c1cccc(Cl)c1` as the compound, how does the growth inhibition read?
A: 97% (active)

Q: Which growth inhibition does the source give for `CC[N+](C)(CC)CCC(=O)/C=C/c1ccccc1` here?
A: 69% (inactive)

Q: For `COc1ccc(C(C)c2cc3c(cc2OC/C(C)=N/NC(N)=O)OCO3)cc1` (stereo not given), which growth inhibition is on record?
A: 99% (active)

Q: For `CN=C(N)N/N=C(\C)c1ccc2c(c1)Cc1cc(Cl)ccc1-2`, which growth inhibition is on record?
A: 38% (inactive)

Q: Which growth inhibition does the source give for `CCCCCCCCN/N=C(/C)CCCCCO` here?
A: 9% (inactive)

Q: For `O=[N+]([O-])c1cccc2c(O)cccc12`, which growth inhibition is on record?
A: 35% (inactive)

Q: Which growth inhibition does the source give for `O=C1C(=O)c2ccccc2C(O)=C1Sc1ccccc1` here?
A: 89% (active)

Q: For `CC(=O)N(O)c1ccc2c(c1)Cc1cc(F)ccc1-2`, which growth inhibition is on record?
A: 29% (inactive)

Q: Which growth inhibition does the source give for `CC12CCC(=O)C=C1CCC1C2CCC2(C)C(c3cnc[nH]3)CCC12` (stereo not given) here?
A: 46% (inactive)

Q: For `O=C1OC(C2OC(=O)C(=O)C2C(=O)c2ccc(Cl)c(Cl)c2)C(C(=O)c2ccc(Cl)c(Cl)c2)C1=O` (stereo not given), which growth inhibition is on record?
A: 93% (active)

Q: With `CC/C(C)=C1\CCC(CN2CCOCC2)C1=O` (stereo not given) as the compound, how does the growth inhibition read?
A: 77% (active)

Q: Which growth inhibition does the source give for `COc1ccc(C2CC(=O)CC(=O)C2)cc1` here?
A: -8% (inactive)

Q: With `Cc1ccc(O)c(C(c2ccc([N+](=O)[O-])cc2)c2cc(C)ccc2O)c1` as the compound, how does the growth inhibition read?
A: 98% (active)

Q: With `O=C1OS(=O)(=O)c2cc3c(cc21)C1C(C2C3C3(Cl)C(Cl)=C(Cl)C2(Cl)C3(Cl)Cl)C2(Cl)C(Cl)=C(Cl)C1(Cl)C2(Cl)Cl` (stereo not given) as the compound, how does the growth inhibition read?
A: 72% (active)

Q: With `CCOC(=O)C1SC(=S)N(C)C1=O` (stereo not given) as the compound, how does the growth inhibition read?
A: 99% (active)

Q: Which growth inhibition does the source give for `O=C(c1ccc(Cl)c([N+](=O)[O-])c1)c1ccc(Cl)c([N+](=O)[O-])c1` here?
A: 94% (active)

Q: Which growth inhibition does the source give for `Cc1cc[c]([Sn]([Cl])([O][Sn]([Cl])([c]2ccc(C)cc2)[c]2ccc(C)cc2)[c]2ccc(C)cc2)cc1` here?
A: 55% (inactive)

Same assay, conditions: S. cerevisiae mec2-1 strain, at 50.0 µM, active compounds read high

Q: Which growth inhibition does the source give for `O=C(O)/C=C/C(=O)Nc1cccc2ccccc12` here?
A: 35.9% (inactive)

Q: For `CCCCCN=C(C)C(C)=NCCCCC`, which growth inhibition is on record?
A: 74.3% (active)

Q: With `Oc1ccc(N=Nc2ccccc2)c(O)c1.Oc1ccc(N=Nc2ccccc2)c(O)c1.[Cu]` as the compound, how does the growth inhibition read?
A: 98.2% (active)

Q: Which growth inhibition does the source give for `NNc1c(Cl)cc(Cl)cc1Cl` here?
A: 98.9% (active)

Q: For `C=C1C[C@H](O)[C@H]2C(C[Se]c3ccccc3)C(=O)O[C@@H]2[C@H]2[C@H](C)C(O)C[C@@H]12` (stereo not given in full), which growth inhibition is on record?
A: 20.6% (inactive)

Q: With `O=C(CBr)Oc1ccc(-c2cccc(Br)c2)cc1` as the compound, how does the growth inhibition read?
A: 99.5% (active)

Q: For `CCCCC1=NCCc2c1cc1c([nH]c3ccccc31)c2C`, which growth inhibition is on record?
A: 46.2% (inactive)

Q: With `CCOC(=O)NC(=S)Nc1ccsc1` as the compound, how does the growth inhibition read?
A: 11.4% (inactive)

Q: Which growth inhibition does the source give for `CCCCCCCCCCCCCCCCNC(C)c1ccccc1` (stereo not given) here?
A: 98.7% (active)

Q: With `Cc1ccc(C2(O)CC(c3ccc([N+](=O)[O-])o3)=NN2C(=O)COc2ccc(Cl)cc2)cc1` (stereo not given) as the compound, how does the growth inhibition read?
A: 51.9% (inactive)

Q: For `CCOC(=O)/C(C#N)=C/c1ccccc1Br`, which growth inhibition is on record?
A: 20.4% (inactive)

Q: Which growth inhibition does the source give for `CCCCCCCCCCCCCCCCNCCCCCCCC(=O)O` here?
A: 35.2% (inactive)

Q: With `CC[N+]1(C)CCC(O)(c2ccc(Cl)c(Cl)c2)C(C(=O)c2ccc(Cl)c(Cl)c2)C1` (stereo not given) as the compound, how does the growth inhibition read?
A: 99.6% (active)

Q: With `CC(=O)Nc1nnc(-c2coc3ccccc3c2=O)s1` as the compound, how does the growth inhibition read?
A: 6.25% (inactive)

Q: Which growth inhibition does the source give for `CCC(C)(C)NCCCCCNc1cc(OC)cc2cccnc12` here?
A: 40.2% (inactive)

Q: With `CSC(=Nc1ccccc1)/N=C(\SCc1ccccc1)N(C)C` as the compound, how does the growth inhibition read?
A: 99.7% (active)

Q: For `N=Cc1cc([N+](=O)[O-])ccc1O`, which growth inhibition is on record?
A: 93% (active)

Q: With `CCCCCCCC(=O)/C=C/c1ccc(C)cc1` as the compound, how does the growth inhibition read?
A: 44.1% (inactive)

Q: Which growth inhibition does the source give for `Cc1ccc(S(=O)(=O)N/N=C2/CC[C@H](C(C)(C)C)C[C@@H]2C)cc1` here?
A: 90% (active)

Q: For `Nc1ccc2c(c1)CCc1ccccc1-2`, which growth inhibition is on record?
A: 43.6% (inactive)

Q: For `CN(C)CCC(=O)[C@@]1(O)CC[C@H]2[C@@H]3CC=C4C[C@@H](O)CC[C@]4(C)[C@H]3CC[C@@]21C`, which growth inhibition is on record?
A: 75.4% (active)

Q: With `CC(=O)OC1COC(N2C(=O)C(=O)c3cc(Br)ccc32)C(OC(C)=O)C1OC(C)=O` (stereo not given) as the compound, how does the growth inhibition read?
A: -12.3% (inactive)

Q: With `Cc1ccc(N2CCN(c3c(N)cncc3Br)CC2)cc1` as the compound, how does the growth inhibition read?
A: 97.3% (active)

Q: Which growth inhibition does the source give for `O=C(O)c1ccccc1SC(Sc1ccccc1C(=O)O)c1cccc(Cl)c1` here?
A: 80% (active)

Q: For `CC[N+](C)(CC)CCC(=O)/C=C/c1ccccc1`, which growth inhibition is on record?
A: 93% (active)

Q: For `COc1ccc(C(C)c2cc3c(cc2OC/C(C)=N/NC(N)=O)OCO3)cc1` (stereo not given), which growth inhibition is on record?
A: 71.6% (active)

Q: Which growth inhibition does the source give for `CN=C(N)N/N=C(\C)c1ccc2c(c1)Cc1cc(Cl)ccc1-2` here?
A: 97% (active)

Q: For `CCCCCCCCN/N=C(/C)CCCCCO`, which growth inhibition is on record?
A: -11.8% (inactive)

Q: For `O=[N+]([O-])c1cccc2c(O)cccc12`, which growth inhibition is on record?
A: 33.4% (inactive)

Q: Which growth inhibition does the source give for `O=C1C(=O)c2ccccc2C(O)=C1Sc1ccccc1` here?
A: 92.4% (active)

Q: For `CC(=O)N(O)c1ccc2c(c1)Cc1cc(F)ccc1-2`, which growth inhibition is on record?
A: 94% (active)

Q: For `CC12CCC(=O)C=C1CCC1C2CCC2(C)C(c3cnc[nH]3)CCC12` (stereo not given), which growth inhibition is on record?
A: 30.1% (inactive)

Q: For `O=C1OC(C2OC(=O)C(=O)C2C(=O)c2ccc(Cl)c(Cl)c2)C(C(=O)c2ccc(Cl)c(Cl)c2)C1=O` (stereo not given), which growth inhibition is on record?
A: 63.8% (inactive)

Q: For `CC/C(C)=C1\CCC(CN2CCOCC2)C1=O` (stereo not given), which growth inhibition is on record?
A: 72% (active)

Q: Which growth inhibition does the source give for `COc1ccc(C2CC(=O)CC(=O)C2)cc1` here?
A: 10.1% (inactive)

Q: For `Cc1ccc(O)c(C(c2ccc([N+](=O)[O-])cc2)c2cc(C)ccc2O)c1`, which growth inhibition is on record?
A: 92.9% (active)

Q: With `O=C1OS(=O)(=O)c2cc3c(cc21)C1C(C2C3C3(Cl)C(Cl)=C(Cl)C2(Cl)C3(Cl)Cl)C2(Cl)C(Cl)=C(Cl)C1(Cl)C2(Cl)Cl` (stereo not given) as the compound, how does the growth inhibition read?
A: 71.8% (active)

Q: With `CCOC(=O)C1SC(=S)N(C)C1=O` (stereo not given) as the compound, how does the growth inhibition read?
A: 99.5% (active)

Q: For `O=C(c1ccc(Cl)c([N+](=O)[O-])c1)c1ccc(Cl)c([N+](=O)[O-])c1`, which growth inhibition is on record?
A: 93.4% (active)

Q: For `Cc1cc[c]([Sn]([Cl])([O][Sn]([Cl])([c]2ccc(C)cc2)[c]2ccc(C)cc2)[c]2ccc(C)cc2)cc1`, which growth inhibition is on record?
A: 89.2% (active)
